Results on 40 compounds are retold here after PubChem BioAssay (NCI).

SMILES strings stand for the structures. About 79,000 compounds went through this panel and 15% of them were active in at least one assay; those are over-represented in the sample as a whole. A number with no mark means an inactive call. Activity calls are given as the source filed them. Rule as the data show it: active = growth inhibition above about 70%; inactive = the rest. Where a SMILES comes first, the peptide text is derived from it.

The first test can be described thus: NCI Yeast Anticancer Drug Screen. Data for the rad50 strain (AID 155).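 Also: 0% = growth of vehicle-only cultures of the same strain.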 Conditions: S. cerevisiae rad50 strain growth inhibition; at 50.0 µM; stronger effect = higher value. A digest of the protocol:
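Genetically altered yeast (DNA repair pathway); compound treatment; growth inhibition vs vehicle ctrl.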
For `Cc1cc(=O)n(-c2ccccc2)c(=O)n1-c1nc2ccccc2[nH]1`, the growth inhibition was 19%.
Consider `C=CCc1cc(C(=O)C(=O)c2cc(CC=C)c(OC(C)=O)c(OC)c2)cc(OC)c1OC(C)=O`, for which the growth inhibition is 3.2%.
Turning to `Clc1ccc2c(c1)Cc1ccccc1-2`, the growth inhibition is 38.6%.
Consider `CC(=O)c1cccc(NC(=O)/C(=N\NC(=S)NN)C2C(=O)Nc3ccccc3S2=O)c1` (stereo not given), for which the growth inhibition was -3.6%.
As to `COC(=O)CCN(CCC(=O)OC)C1CC1`, the growth inhibition is -23.4%.
For the compound `CCOC(=O)/C(C#N)=C/NCC1CC1`, the growth inhibition was -21.8%.
For `O=c1[nH]c(=O)n(C2CC(O)C(CO)O2)cc1C#Cc1ccc(C(F)(F)F)cc1` (stereo not given), the growth inhibition is 13.1%.
`Cc1ccc(C2(c3ccccc3)c3ccccc3C(=O)N2c2ccccc2)cc1` (stereo not given): the growth inhibition was 97% (active).
Still for that read-out and setting: the same measure for `Cc1ccc2c(c1)C(c1ccccc1)(c1ccccc1)OC2=O`: 17.6%; for `COc1ccc(C2S/C(=C\c3cccc([N+](=O)[O-])c3)C(=O)N2NC(=O)Cc2ccccc2)cc1` (stereo not given): 0.65%.
Regarding `CSC(=O)/C=C1\SS/C(=C\C(=O)SC)S1`, the growth inhibition was -10%.
On the same count and under the same terms, the same measure for `CCCCCCCCCCCCCCCCCC(=O)N/N=C/c1ccccc1OC`: 7.05%; for `N=c1c2ncn(C3OC(COP(=O)(O)O)C(O)C3O)c2ncn1O` (stereo not given): 12.7%.
Still for that read-out and setting: the same measure for `CCOc1ccc(NC(=O)CCc2nnc(SC)o2)cc1`: 20.5%.
Turning to `COc1ccc(N(C)C(=S)c2ccccc2)cc1`, the growth inhibition is -49.5%.
On to `COc1ccc(C(=O)c2ccccc2)c(OC(=O)Nc2ccc(Cl)cc2)c1`, for which the growth inhibition is 14.8%.
With `OCc1ccccc1C1CSCSC1`, the growth inhibition was -7.2%.
Consider `Oc1cc(CN2CCOCCOCCOCCOCC2)c(O)cc1CN1CCOCCOCCOCCOCC1`, for which the growth inhibition is 7.85%.
In the case of `O=C1C(CO)=C[C@@H](O)[C@H]2O[C@@H]12`, the growth inhibition is 8.25%.
With `Cc1n[nH]c2ccccc2c1=O`, the growth inhibition was -4.85%.
`O=C(NCc1ccco1)Nc1ccccc1Cl`: the growth inhibition was -24.9%.
With `CCC(O)C(CC)[N+](=O)[O-]` (stereo not given), the growth inhibition was -4.45%.
With `CCOC(OCC)c1ccc(O)cc1`, the growth inhibition was -4.4%.
For the compound `Cc1cc(=O)[nH]c(=O)n1CCCN(C)CCCn1c(C)cc(=O)[nH]c1=O`, the growth inhibition is 2.2%.
For `OCC1OC(O)C(N=Cc2ccc3c(c2)OCO3)C(O)C1O` (stereo not given), the growth inhibition is 13.7%.
With `O=C1CC(N2C(=O)C3C4CCC(O4)C3C2=O)C(=O)N1` (stereo not given), the growth inhibition was 2.45%.
Take `CC12CCCCC1CC(=O)/C(=C\O)C2` (stereo not given): the growth inhibition was 12.7%.
In the case of `COc1cc(C2CC(C)=C(C)CC2C(=O)O)cc(OC)c1OC` (stereo not given), the growth inhibition was 1.55%.
Turning to `O=C(Nc1ccc(Br)cc1)c1ccccc1`, the growth inhibition is 14.4%.
For `CC(C/C=C(/C=O)C(C)CC(C)(C)C)CC(C)(C)C` (stereo not given), the growth inhibition was 43.9%.
As to `CC(=O)OC(C(=O)N(c1ccccc1)c1ccccc1)c1ccccc1` (stereo not given), the growth inhibition is 3.5%.
Regarding `O=C1NCCN(CCc2ccccc2)C1c1ccccc1` (stereo not given), the growth inhibition is -9.6%.
On the same count and under the same terms, the value for `N#CCCN(CCC#N)c1ccc(/C=C2/C=C(c3ccccc3)OC2=O)cc1` was 22.4%.
In the case of `CSCCC(N)C(=O)NC(CCSC)C(=O)O` (stereo not drawn) (H-Met-Met-OH; configuration not given here), the growth inhibition was -12%.
Turning to `C=CC(C/C(C)=N/Nc1ccc([N+](=O)[O-])cc1[N+](=O)[O-])c1ccccc1` (stereo not given), the growth inhibition is -17.7%.
On to `CC(=O)C1=C(C)N2C(=NC3=C(CCc4ccccc43)C2c2ccc(F)cc2)S1` (stereo not given), for which the growth inhibition is -5.6%.
On to `CCn1cc(C(=O)O)c(=O)c2ccc(-c3cn[nH]c3C)nc21`, for which the growth inhibition was 44.5%.
Turning to `COc1ccc2c(c1)C1Oc3ccccc3CC1(O)CO2` (stereo not given), the growth inhibition was 14.4%.
For the compound `COc1ccc(SSc2ccc(OC)cc2)cc1`, the growth inhibition is 25.9%.
Consider `CC(C)(O)C(F)(F)F`, for which the growth inhibition is 13.8%.

A further test can be described thus: NCI Yeast Anticancer Drug Screen. Data for the mec2-1 strain (AID 157). The note with it: S. cerevisiae mec2-1 strain, at 50.0 µM, stronger effect = higher value. A digest of the protocol: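 Growth inhibition is read against vehicle-treated controls after compound exposure of the mec2-1 yeast strain, which is defective in DNA damage repair or cell cycle control.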
`Cc1cc(=O)n(-c2ccccc2)c(=O)n1-c1nc2ccccc2[nH]1`: the growth inhibition was -8.4%.
Regarding `C=CCc1cc(C(=O)C(=O)c2cc(CC=C)c(OC(C)=O)c(OC)c2)cc(OC)c1OC(C)=O`, the growth inhibition is 6.75%.
For `Clc1ccc2c(c1)Cc1ccccc1-2`, the growth inhibition was -6.95%.
For `CC(=O)c1cccc(NC(=O)/C(=N\NC(=S)NN)C2C(=O)Nc3ccccc3S2=O)c1` (stereo not given), the growth inhibition is -42.4%.
With `COC(=O)CCN(CCC(=O)OC)C1CC1`, the growth inhibition is -14.3%.
With `CCOC(=O)/C(C#N)=C/NCC1CC1`, the growth inhibition was -33.5%.
With `O=c1[nH]c(=O)n(C2CC(O)C(CO)O2)cc1C#Cc1ccc(C(F)(F)F)cc1` (stereo not given), the growth inhibition was -3.4%.
As to `Cc1ccc(C2(c3ccccc3)c3ccccc3C(=O)N2c2ccccc2)cc1` (stereo not given), the growth inhibition was 97.6% (active).
In the case of `Cc1ccc2c(c1)C(c1ccccc1)(c1ccccc1)OC2=O`, the growth inhibition is 11.9%.
In the case of `COc1ccc(C2S/C(=C\c3cccc([N+](=O)[O-])c3)C(=O)N2NC(=O)Cc2ccccc2)cc1` (stereo not given), the growth inhibition was -21.2%.
`CSC(=O)/C=C1\SS/C(=C\C(=O)SC)S1`: the growth inhibition was -10.4%.
As for `CCCCCCCCCCCCCCCCCC(=O)N/N=C/c1ccccc1OC`, the growth inhibition is 11.9%.
With `N=c1c2ncn(C3OC(COP(=O)(O)O)C(O)C3O)c2ncn1O` (stereo not given), the growth inhibition is 0%.
On the same count and under the same terms, the same measure for `CCOc1ccc(NC(=O)CCc2nnc(SC)o2)cc1`: -17.2%.
On the same count and under the same terms, the value for `COc1ccc(N(C)C(=S)c2ccccc2)cc1` was -11.7%; that for `COc1ccc(C(=O)c2ccccc2)c(OC(=O)Nc2ccc(Cl)cc2)c1` was -3.4%.
Take `OCc1ccccc1C1CSCSC1`: the growth inhibition is -29.1%.
Still for that read-out and setting: the same measure for `Oc1cc(CN2CCOCCOCCOCCOCC2)c(O)cc1CN1CCOCCOCCOCCOCC1`: -11.8%; for `O=C1C(CO)=C[C@@H](O)[C@H]2O[C@@H]12`: 1.5%; for `Cc1n[nH]c2ccccc2c1=O`: -17.9%.
As to `O=C(NCc1ccco1)Nc1ccccc1Cl`, the growth inhibition was -0.2%.
As to `CCC(O)C(CC)[N+](=O)[O-]` (stereo not given), the growth inhibition was -17.4%.
`CCOC(OCC)c1ccc(O)cc1`: the growth inhibition is 3.15%.
For `Cc1cc(=O)[nH]c(=O)n1CCCN(C)CCCn1c(C)cc(=O)[nH]c1=O`, the growth inhibition is -2.35%.
On to `OCC1OC(O)C(N=Cc2ccc3c(c2)OCO3)C(O)C1O` (stereo not given), for which the growth inhibition is -14.6%.
With `O=C1CC(N2C(=O)C3C4CCC(O4)C3C2=O)C(=O)N1` (stereo not given), the growth inhibition is 18.2%.
As to `CC12CCCCC1CC(=O)/C(=C\O)C2` (stereo not given), the growth inhibition is 15.1%.
With `COc1cc(C2CC(C)=C(C)CC2C(=O)O)cc(OC)c1OC` (stereo not given), the growth inhibition was 22.4%.
The same measure, in the same setting: the value for `O=C(Nc1ccc(Br)cc1)c1ccccc1` was 20.9%.
Turning to `CC(C/C=C(/C=O)C(C)CC(C)(C)C)CC(C)(C)C` (stereo not given), the growth inhibition is 20.2%.
For `CC(=O)OC(C(=O)N(c1ccccc1)c1ccccc1)c1ccccc1` (stereo not given), the growth inhibition was 27.4%.
Regarding `O=C1NCCN(CCc2ccccc2)C1c1ccccc1` (stereo not given), the growth inhibition was 0.95%.
As for `N#CCCN(CCC#N)c1ccc(/C=C2/C=C(c3ccccc3)OC2=O)cc1`, the growth inhibition is -0.25%.
With `CSCCC(N)C(=O)NC(CCSC)C(=O)O` (stereo not drawn) (H-Met-Met-OH; configuration not given here), the growth inhibition is -21.4%.
On to `C=CC(C/C(C)=N/Nc1ccc([N+](=O)[O-])cc1[N+](=O)[O-])c1ccccc1` (stereo not given), for which the growth inhibition is -4.85%.
Consider `CC(=O)C1=C(C)N2C(=NC3=C(CCc4ccccc43)C2c2ccc(F)cc2)S1` (stereo not given), for which the growth inhibition is -23.9%.
Consider `CCn1cc(C(=O)O)c(=O)c2ccc(-c3cn[nH]c3C)nc21`, for which the growth inhibition was 34.1%.
Turning to `COc1ccc2c(c1)C1Oc3ccccc3CC1(O)CO2` (stereo not given), the growth inhibition is 6.75%.
Take `COc1ccc(SSc2ccc(OC)cc2)cc1`: the growth inhibition is -1.1%.
Regarding `CC(C)(O)C(F)(F)F`, the growth inhibition was -5.85%.
